Data published in PubChem BioAssay (NCI).
This is part of a sample that, as a whole, favours compounds with a hit. Of some 79,000 tested, about 15% had one in any assay. Activity calls are given as the source filed them. No stated cut-off is given here; in the data, active means growth inhibition above about 70%; inactive means the rest.

What was measured:
[1] = NCI Yeast Anticancer Drug Screen. Data for the rad50 strain (AID 155);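 further: 0% = growth of vehicle-only cultures of the same strain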; conditions: S. cerevisiae rad50 strain growth inhibition; at 50.0 µM; stronger effect = higher value
Outline: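 Vehicle-treated cultures provide the reference for the growth inhibition reported for compound-exposed, repair-deficient yeast.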

[2] = NCI Yeast Anticancer Drug Screen. Data for the mec2-1 strain (AID 157); conditions: S. cerevisiae mec2-1 strain, at 50.0 µM, stronger effect = higher value
Outline: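 Each compound was tested on mec2-1 yeast, a strain altered in DNA damage repair or cell cycle control. Growth inhibition is reported relative to vehicle.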

[3] = NCI Yeast Anticancer Drug Screen. Data for the sgs1 mgt1 strain (AID 161);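 further: 0% = growth of cultures given vehicle only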; conditions: S. cerevisiae sgs1 mgt1 strain, at 50.0 µM, stronger effect = higher value
Outline: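 Genetically altered yeast, compound exposure, growth inhibition relative to vehicle.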

[4] = NCI Yeast Anticancer Drug Screen. Data for the cln2 rad14 strain (AID 165);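 further: 0% = growth equal to vehicle treated cultures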; conditions: S. cerevisiae cln2 rad14 strain, at 50.0 µM, stronger effect = higher value
Outline: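 Test compounds were added to cln2 rad14 yeast cultures; inhibition of growth was then determined by comparison with vehicle treatment.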

[5] = NCI Yeast Anticancer Drug Screen. Data for the bub3 strain (AID 167); conditions: S. cerevisiae bub3 mutant strain, at 50.0 µM, stronger effect = higher value
Outline: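 Mutant yeast screening strain plus compound; vehicle-treated cultures serve as the 0% inhibition reference.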

[6] = NCI Yeast Anticancer Drug Screen. Data for the mlh1 rad18 strain (AID 175); conditions: S. cerevisiae mlh1 rad18 strain growth inhibition; at 50.0 µM; stronger effect = higher value
Outline: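 Inhibition values reflect reduced growth of mutant yeast versus vehicle-treated controls following compound exposure; the mutations affect DNA damage repair.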

Measured: growth inhibition

CCCC1([N+](=O)[O-])CCC(C)(O)C(C(C)=O)C1 (stereo unspecified)
inactive: [1] -4.3% | [2] -3.8% | [3] 0.9% | [4] -3.35% | [5] -4.8% | [6] 17.4%

CC(=O)C1=C(O)C(CSCc2ccccc2)NC1=O (stereo unspecified)
inactive: [1] 10.8% | [2] 0.65% | [3] 5.95% | [4] -2.9% | [5] 15.1% | [6] 15.2%

CC(=O)Nc1ccc(S(=O)(=O)N/N=c2/sc3ccccc3n2C)cc1
inactive: [1] -11.3% | [2] -12.4% | [3] 16% | [4] 20.5% | [5] 13.8% | [6] -4%

COc1cc(C(=O)O)c(C(=O)O)cc1OC
inactive: [1] 2.6% | [2] 21.4% | [3] 20.5% | [4] -29.1% | [5] 2.45% | [6] 0.5%

CC(C)OC(=O)CCCCCc1ccccc1
inactive: [1] 6% | [2] -2.7% | [3] -29.1% | [4] 7.85% | [5] 2.1% | [6] -8.4%

CCOC(=O)C1(Cc2ccccc2)Cc2ccccc2C1=O (stereo unspecified)
active: [3] 79% | [5] 73.7%
inactive: [1] 7.75% | [2] 29.9% | [4] 62.1% | [6] 63.5%

Cn1c(=O)c2c(nc(C3CC3)n2C)n(C)c1=O
inactive: [1] -1.15% | [2] -0.6% | [3] 5.65% | [4] -16.6% | [5] -0.55% | [6] 12.1%

COC1=C(N)C(=O)c2ccc(-c3ccccn3)nc2C1=O
active: [1] 89.7% | [2] 92.3% | [3] 86.8% | [4] 89.8% | [5] 81.8% | [6] 92.9%

Nc1c(OCc2ccccc2)cccc1C(=O)O
inactive: [1] -7.1% | [2] -9.5% | [3] 10.9% | [4] -47.5% | [5] -40.5% | [6] -12.2%

Clc1ccc(C(n2cc(Br)cn2)n2cc(Br)cn2)cc1
active: [1] 89.6% | [2] 90.8% | [3] 90.7% | [4] 90.2% | [5] 91% | [6] 87.5%

CC12CCC(CC1)C(C)(C)N=C(N)S2
inactive: [1] -3.1% | [2] -10.8% | [3] -2.75% | [4] -18% | [5] -11.2% | [6] -20%

CC1CC(=O)Oc2ccccc21 (stereo unspecified)
inactive: [1] 35.5% | [2] 5.7% | [3] 3.8% | [4] -3.35% | [5] 5.95% | [6] 1.5%

Fc1nc2nc(C(F)(F)F)[nH]c2nc1F
inactive: [1] 15.8% | [2] -0.85% | [3] -23.9% | [4] -59.5% | [5] 0.85% | [6] 7.6%

COc1ccc(/C=C2/C(=O)N(c3ccccc3)N=C2C)cc1
inactive: [1] 22.2% | [2] -2.2% | [3] 17.3% | [4] 0.4% | [5] 16.7% | [6] 22.1%

CN(C)c1ccc(/C=C(\C#N)c2c(Cl)cccc2Cl)cc1
inactive: [1] -13.9% | [2] -8.55% | [3] -11.1% | [4] -25.4% | [5] 8.3% | [6] -5.75%

COC(=O)CSc1n[nH]c(-c2ccccc2)n1
inactive: [1] 1.05% | [2] -7.25% | [3] 7.2% | [4] -1% | [5] 3.4% | [6] -4.3%

O=C(O)c1cccc(-c2nn[nH]n2)c1
inactive: [1] 2.75% | [2] 0.5% | [3] -4.55% | [4] -55% | [5] 0.25% | [6] -2.7%

O=C(N/N=C\c1ccc(Cl)cc1)Nc1ccc2ccccc2c1
inactive: [1] 2.9% | [2] 11.1% | [3] 4.35% | [4] 12.9% | [5] 20% | [6] 29.1%

CCOC(=O)C(CC(c1ccc2c(c1)OCO2)C(C(=O)N(C(C)C)C(C)C)[N+](=O)[O-])C(=O)OCC (stereo unspecified)
inactive: [1] 54.9% | [2] 21.4% | [3] 60.5% | [4] 16.2% | [5] 11.8% | [6] 26.4%

Cc1ccc(S(=O)(=O)c2c(N)c3nc4ccccc4n3c3nc4ccccc4nc23)cc1
inactive: [1] 21.4% | [2] -10.3% | [3] -5.2% | [4] 25.7% | [5] -0.45% | [6] 13.1%

CC(=O)NC(CCCCNC(=O)N(C)N=O)C(=O)NCc1ccccc1 (stereo unspecified)
inactive: [1] -41.1% | [2] -17.6% | [3] -12.2% | [4] -4.3% | [5] -26.8% | [6] -12.8%

CC(C)(O)C(Cc1ccccc1)c1ccccc1 (stereo unspecified)
inactive: [1] 0.55% | [2] 7.9% | [3] -16.1% | [4] -2.1% | [5] -23.6% | [6] 0.8%

CCCCCCCCCCC1OC(C)C(C)O1 (stereo unspecified)
inactive: [1] 0.4% | [2] -13.1% | [3] -7.3% | [4] -25.1% | [5] -5.5% | [6] 13.2%

CCCCN(C(=O)N(CC)CC)[Si](C)(C)C
inactive: [1] -17.6% | [2] -41.7% | [3] -12.4% | [4] 14% | [5] -14.7% | [6] -25.3%

OCC1OC(Nc2ccc(F)cc2)C(O)C1O (stereo unspecified)
inactive: [1] 2.95% | [2] -10.4% | [3] -1.3% | [4] 30.1% | [5] -13.2% | [6] 26.2%

Cn1cc(S(=O)(=O)NC(=O)Nc2ccc(Cl)cc2)c(=O)c2ccc(Cl)cc21
inactive: [1] 21.6% | [2] 20.8% | [3] 23.1% | [4] -17.5% | [5] 33.2% | [6] 8.75%

O=C(NO)/C(CC(=O)c1ccccc1O)=N\O
inactive: [1] -5.4% | [2] -21.6% | [3] -11.2% | [4] -2.05% | [5] -4.15% | [6] -7.75%

COc1ccc(C(=O)OCc2ccccc2CN2CCCCC2)cc1
inactive: [1] -4.75% | [2] -7.25% | [3] 11.4% | [4] -16.3% | [5] -14.2% | [6] -5.6%

COc1cc(C=C2C(=O)NC(=O)NC2=O)ccc1OCc1ccccc1
inactive: [1] -0.15% | [2] -1.5% | [3] -1.1% | [4] 3.3% | [5] -22.3% | [6] -42.6%

CC(=Nc1cccc(C(F)(F)F)c1)c1c(O)cc(C)oc1=O
inactive: [1] 9.25% | [2] 14.8% | [3] 24.9% | [4] 11.7% | [5] 28.2% | [6] 35.1%

O=C1CSC(c2ccc(Cl)c([N+](=O)[O-])c2)N1c1nncs1 (stereo unspecified)
inactive: [1] 7.9% | [2] 4.6% | [3] 24.2% | [4] 12.7% | [5] 10% | [6] 25.1%

COc1ccc(C)cc1N=NC1C(=O)N(C(=O)CC(=O)Nc2ccccc2OC)N=C1c1ccccc1 (stereo unspecified)
inactive: [1] 12.8% | [2] -1.5% | [3] -7.4% | [4] 6.55% | [5] 2.35% | [6] 15.3%

CN(C)NC1=C([N+](=O)[O-])C=NN(c2ccccc2)C1
inactive: [1] 15% | [2] -1.15% | [3] 13.4% | [4] 19.4% | [5] 22.1% | [6] 51.6%

CCCC(C)OC(=O)CC(c1ccccc1)N1CCCCC1 (stereo unspecified)
inactive: [1] 41.7% | [2] -10.1% | [3] 23.4% | [4] -23.6% | [5] 40.2% | [6] 26.5%

Cc1ccccc1NC(=O)C(=O)Cc1nc2ccccc2s1
inactive: [1] 14.8% | [2] -8.7% | [3] -1.5% | [4] 11.8% | [5] 9.15% | [6] 20.4%

S=C(N/N=C\c1ccccc1)Nc1ccccc1
inactive: [1] 6.65% | [2] -1.05% | [3] -8.2% | [4] 8.65% | [5] 10.8% | [6] 14.9%

COCCCNC1=C(C#N)C(=O)NC2(CCCC2)S1
inactive: [1] -35.6% | [2] -35.5% | [3] -18.5% | [4] -2.65% | [5] -30.8% | [6] -17.2%

BrC12CC3CC(CC(C3)C1)C2
inactive: [1] 21.8% | [2] 13.1% | [3] 9.4% | [4] 11.1% | [5] 9.25% | [6] 12.8%

COc1cc(/C=C2\C=Nc3ccccc32)ccc1O
inactive: [1] 27.8% | [2] 23.9% | [3] 38% | [4] 20.3% | [5] 40.3% | [6] 35.7%

CC(=O)Nc1nc(NC(C)=O)c2nc(CCN(C)c3ccc(C(=O)O)cc3)cnc2n1
inactive: [1] -9.05% | [2] -18.4% | [3] -5.6% | [4] -5.25% | [5] -40.5% | [6] 2.15%

O=C(Nc1nc(C23CC4CC(CC(C4)C2)C3)cs1)c1cc2cc(Cl)ccc2oc1=O
inactive: [1] -32.2% | [2] -37.5% | [3] -2.35% | [4] 10.6% | [5] -28.1% | [6] -38%
